Test results: PubChem BioAssay (NCI)
This is part of a sample that, as a whole, favours compounds with a hit. Of some 83,000 tested, about 20% had one in any assay.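 Cells were grown in 96-well plates and exposed to the test compound at a single concentration for 48 hours; results are reported as percent growth, with values below 10 considered active.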 Values without a mark were called inactive. Activity calls are given as the source filed them.

Key:
Test in all cases: NCI-60 one-dose screen, 48 h (100 = growth as untreated, 0 = no growth, -100 = all killed)
Conditions in all cases: 10 µM unless noted
SK-MEL-2 melanoma = system: SK-MEL-2 melanoma
EKVX NSCLC = system: EKVX NSCLC
SN12C renal = system: SN12C renal
UO-31 renal = system: UO-31 renal
TK-10 renal = system: TK-10 renal
ACHN renal = system: ACHN renal
CAKI-1 renal = system: CAKI-1 renal
A498 renal = system: A498 renal
CCRF-CEM leukemia = system: CCRF-CEM leukemia
MOLT-4 leukemia = system: MOLT-4 leukemia
SR leukemia = system: SR leukemia
RPMI-8226 leukemia = system: RPMI-8226 leukemia
OVCAR-8 ovarian = system: OVCAR-8 ovarian
OVCAR-5 ovarian = system: OVCAR-5 ovarian
OVCAR-4 ovarian = system: OVCAR-4 ovarian
SK-OV-3 ovarian = system: SK-OV-3 ovarian
IGROV1 ovarian = system: IGROV1 ovarian
HS 578T breast = system: HS 578T breast
NCI/ADR-RES ovarian = system: NCI/ADR-RES ovarian

Row | SMILES | growth (SK-MEL-2 melanoma) | growth (EKVX NSCLC) | growth (SN12C renal) | growth (UO-31 renal) | growth (TK-10 renal) | growth (ACHN renal) | growth (CAKI-1 renal) | growth (A498 renal) | growth (CCRF-CEM leukemia) | growth (MOLT-4 leukemia) | growth (SR leukemia) | growth (RPMI-8226 leukemia) | growth (OVCAR-8 ovarian) | growth (OVCAR-5 ovarian) | growth (OVCAR-4 ovarian) | growth (SK-OV-3 ovarian) | growth (IGROV1 ovarian) | growth (HS 578T breast) | growth (NCI/ADR-RES ovarian)
1 | CN1CCN(Cc2ccc(NC(=O)c3cncc(C#Cc4cnc5ccc(OC6CCOCC6)nn45)c3)cc2C(F)(F)F)CC1 | -90.8% (active) | -73.8% (active) | -78.8% (active) | -92.3% (active) | -89.6% (active) | -100% (active) | -97% (active) | -92.5% (active) | 0.551% (active) | 3.74% (active) | -16.2% (active) | -20.9% (active) | -58.8% (active) | -55.4% (active) | -53.7% (active) | -73.7% (active) | -43.3% (active) | -38.1% (active) | -37.7% (active)
2 | O=C1C(N2CCN(c3ccccc3)CC2)=C(Cl)C(=O)c2ncccc21 | 97.1% | 101% | 58.2% | 14.9% | 123% | -3.31% (active) | 39.9% | 104% | 6.08% (active) | 9.67% (active) | 3.69% (active) | 35.5% | 73.5% | 107% | 66% | 91.5% | 70% | 79.8% | 77%
3 | Clc1ccc2[nH]cc(-c3cncn3CCc3ccc4c(c3)OCO4)c2c1 | 86.4% | 48% | 77% | 51.9% | 96.9% | 78.4% | 35.6% | 56.3% | 64.2% | 60.4% | 62.1% | 42.5% | 76% | 76.2% | 33% | 81% | 76.8% | 69.7% | 78.6%
4 | O=C1[C@H]2Cc3c([nH]c4ccccc34)[C@H](c3ccc(Cl)cc3)N2C(=O)CN1C1CCN(CC2CCCCC2)CC1 | 98.2% | 81.5% | 69.7% | 39.1% | 112% | 74.8% | 37.9% | 80.4% | 39.3% | 35.1% | -5.73% (active) | 23.4% | 74.9% | 96.1% | 72.7% | 93.8% | 72.2% | 74.4% | 68.5%
5 | O=C1Nc2ccc(F)cc2/C1=C\C(=O)c1ccc(NS(=O)(=O)c2ccccc2)cc1 | 115% | 82.8% | 87.2% | 70% | 130% | 74.6% | 72.9% | 115% | 8.68% (active) | 40.7% | 9.42% (active) | 67.6% | 91.1% | 107% | 93.2% | 112% | 87.2% | 110% | 96.7%
6 | O=C(Nc1cccc(Cl)c1)Nc1nc2cc([N+](=O)[O-])ccc2o1 | 45.5% | 27.8% | 35.3% | 59.3% | 94.9% | 47.8% | 62% | 28.3% | 25% | 33.8% | 57.8% | 35.8% | 33.9% | 75.5% | 3.58% (active) | 74.3% | 44.9% | 71.4% | 22.6%
7 | C#C[C@]1(O)CC[C@H]2[C@@H]3CC=C4c5sc(N(C)c6ccccc6)nc5CC[C@]4(C)[C@H]3CC[C@@]21C | 85.8% | 103% | 91.2% | 106% | 137% | 92.1% | 92.3% | 88.4% | 44.3% | 31.3% | 43.7% | 2.94% (active) | 82% | 92.5% | 94% | 98.7% | 107% | 89.8% | 82.1%
8 | O=C1/C(=C/c2cc(F)cc(F)c2)Cc2cc3c(cc21)OCO3 | 44.3% | 73.5% | 45.7% | 41.3% | 99.4% | 43.9% | 29.1% | 20.2% | 56.1% | 43.3% | 18.4% | 52.3% | 42.5% | 65.3% | 61.9% | 35.6% | 36.9% | 46.9% | 19.4%
9 | CC/C(=C(/c1ccc(Cl)cc1)c1ccc(OCCN)cc1)c1ccccc1 | 105% | 102% | 104% | 78.2% | 115% | 96.1% | 74.6% | 92.9% | 80.5% | 84.1% | 0.24% (active) | 89.8% | 100% | 119% | 99.3% | 119% | 96.8% | 90.3% | 99.9%
10 | CN(C)CCNc1ccc2ncc(C#Cc3cncc(C(=O)Nc4ccc(CN5CCN(C)CC5)c(C(F)(F)F)c4)c3)n2n1 | 0.656% (active) | 7.33% (active) | -9.94% (active) | 77.8% | 26.6% | 10.7% | 3.13% (active) | 87.7% | 5.95% (active) | -9.54% (active) | 0.232% (active) | -11.2% (active) | 1.03% (active) | 11.4% | -10.1% (active) | 45.1% | 0.103% (active) | -16.1% (active) | 76%
11 | O=C1/C(=C/C=C/c2ccco2)SC(=S)N1Cc1ccccc1 | 102% | 98% | 99.2% | 83.9% | 124% | 104% | 81% | 88.9% | 93.5% | 96.4% | 46.3% | 93.6% | 100% | 105% | 95.1% | 103% | 92.9% | 104% | 99.8%
12 | N#Cc1cccc(-c2cc(-c3ccc4c(c3)OCCO4)[nH]n2)c1 | 47.3% | 63.3% | 49.2% | 42.8% | 76.8% | 44.2% | 35.8% | 28.4% | 14.2% | 23% | 12.4% | 18.3% | 35.3% | 71.8% | 79.2% | 54.3% | 36.5% | 40.1% | 20%
13 | Cc1[nH]c(C(=O)Nc2ccc(S(=O)(=O)N3CCCCC3)cc2OCCOCCOCCOCCOCCOCCOCCOCCOCCOc2cc(S(=O)(=O)N3CCCCC3)ccc2NC(=O)c2[nH]c(C)c3c2CCCCC3=O)c2c1C(=O)CCCC2 | -11.7% (active) | 44% | 23.1% | 40.5% | 8.54% (active) | 67.5% | 15.9% | -42.9% (active) | 38.4% | 11.8% | 10.9% | 10.6% | 13.6% | 48.6% | 12.5% | -42.5% (active) | 6.25% (active) | -17% (active) | 85.3%
14 | O=C(/C=C/C=C/c1csc(Br)n1)NO | 109% | 102% | 95.1% | 71.9% | 86.6% | 92.6% | 83.9% | 92.8% | 43.1% | 75.3% | 60% | 60.7% | 85.7% | 98.2% | 103% | 113% | 106% | 98.5% | 74.6%
15 | NC(=S)n1c(=O)n(-c2cccc(C(F)(F)F)c2)c(=O)c2cc(-c3ccc(F)cc3F)ccc21 | -29.1% (active) | 5.19% (active) | -3.03% (active) | 6.1% (active) | 7.56% (active) | -0.456% (active) | -13.5% (active) | -18.8% (active) | 18% | 0.58% (active) | 5.69% (active) | -20.8% (active) | 10.9% | 9.62% (active) | 29.9% | -2.63% (active) | 21.2% | -2.09% (active) | 4.95% (active)
